Results on seven sequences are retold here after the supplement of paper PMC6555819.

Experiment in all cases: PBM binding z-score (relative to random genomic background probes); higher = stronger binding; sequences stand for … in GC…GCGATTGACAGCGTAGAATGAAGG
In test [1] the test system is RARb homodimer (NR concentration 270 nM). In a few lines:
(§1)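 On custom Agilent 4×180K arrays, double-stranded probes with 34-nt variable regions carried direct-repeat seeds, single-nucleotide variants, half-site ablations or random human genomic background. Ligand-free nuclear receptor dimers were applied for 1 h, and binding was read with antibodies against each partner (one per run). Binding z-scores come from regression-normalized fluorescence, with the random background probes as reference.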

The test system of test [2] is RARg:RXRa (NR concentration 270 nM, RXRa partner concentration 90 nM). In a few lines:
as §1

Test [3] deals with RARg homodimer (NR concentration 270 nM). The method, boiled down:
as §1

Test [4] deals with RXRa DBDmut IVT, anti-RXR (DBD mutation: RXRa K156A/R161A, NR concentration 90 nM). In a few lines:
as §1

Test [5] relates to RXRa homodimer (NR concentration 180 nM). The method, boiled down: as §1
Test [6] has as its system THRa:RXRa (NR concentration 90 nM, RXRa partner concentration 90 nM). In a few lines:
as §1

Test [7] has as its system THRa homodimer (NR concentration 90 nM). In a few lines:
as §1

For test [8], the system named is VDR homodimer (NR concentration 270 nM). In a few lines: as §1

Regarding CAGCCTAGGTCAGGGCCAGTAAAGGAGGAACGTT, the PBM binding z-score in test [1] was 2.33; in test [2] it was 2.7; in test [3], 3.44; in test [4], -0.0941; in test [5], 1.55; in test [6], 1.86. Further, the figures for the PBM binding z-score in test [7] and in test [8] were 0.361 and -0.267, respectively.
Regarding CCGACTGGGGCAAGGTTATCATAACGCACAGCCA, the PBM binding z-score in test [1] was determined as 1.27; in test [2], 1.03; in test [3], 1.08; in test [4] it was 0.0521; in test [5], 1.12; in test [6], 1. Also, the figures for the PBM binding z-score in test [7] and in test [8] were 0.224 and 0.128, respectively.
GCAGCCAGGTGAAACGCAGGTAACTCAGGGTGGC: the PBM binding z-score in test [1] is -0.292; in test [2] it was 0.262; in test [3] it was -0.109; in test [4] it was -0.94; in test [5], 0.157; in test [6] it was 1.68. Moreover, the PBM binding z-score in test [7] is -0.396; in test [8], -0.939.
For the sequence ATATGTAGGTTAAGGGTCATTAAGGTTGGTTCGC, the PBM binding z-score in test [1] came out at 4.07; in test [2] it was 4.66; in test [3] it was 3.54; in test [4], 1.78; in test [5] it was 5.92; in test [6], 3.48. Also, the PBM binding z-score was 1.58 in test [7] and 3.96 in test [8].
As to CCTTACGGGTCACTAACAGGTTATAGCATTTGGA, the PBM binding z-score came out at 3.17 in test [1]; 5.31 in test [2]; 4.12 in test [3]; 2.03 in test [4]; 4.25 in test [5]; 2.98 in test [6]. Besides, the PBM binding z-score in test [7] is 0.367; in test [8] it was 1.29.
Turning to TCAGATAGGTAATACAGGTGAAAGTCGGCATCTA, the PBM binding z-score turned out to be 0.54 in test [1]; 0.562 in test [2]; 0.364 in test [3]; 1.27 in test [4]; 1.03 in test [5]; 0.795 in test [6]. Besides, the figures for the PBM binding z-score in test [7] and in test [8] were 0.181 and 0.187, respectively.
Turning to GCTATTAGTTGAAAGGGAAACCGAATGATTCTCG, the PBM binding z-score in test [1] was -0.448; in test [2], -0.0918; in test [3], 0.0889; in test [4], 0.797; in test [5] it was -0.215; in test [6], -0.127. For the same sequence, the PBM binding z-score was -0.399 in test [7] and 0.461 in test [8].
